FBW7 activator: human FBW7 E3 ligase activation, primary screen. 650,000 tested, 0.13% active. AlphaScreen FBW7–phospho-cyclin E peptide binding, activator screen. normalized activity (activation), % at 26.1 µM. AID 1259310. Q969H0; in the data active = normalized activity above about 1.9%;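 also: purified mutant Fbw7 with reduced substrate affinity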
GPR151 activ: activators of human GPR151; Q8TDV0; PathHunter beta-arrestin GPR151 cells, luminescence; activation, % at 11.2 µM; 650,000 tested, 1% active; in the data active = activation above about 4.9%
MITF primary: blocks human microphthalmia-associated transcription factor; inhibition, % at 2.6 µM; AlphaScreen MITF homodimerization, bead proximity signal; O75030; 650,000 tested, 0.91% active; AID 1259374; in the data active = inhibition above about 50%
Target sequence (O75030 whole entry, looked up): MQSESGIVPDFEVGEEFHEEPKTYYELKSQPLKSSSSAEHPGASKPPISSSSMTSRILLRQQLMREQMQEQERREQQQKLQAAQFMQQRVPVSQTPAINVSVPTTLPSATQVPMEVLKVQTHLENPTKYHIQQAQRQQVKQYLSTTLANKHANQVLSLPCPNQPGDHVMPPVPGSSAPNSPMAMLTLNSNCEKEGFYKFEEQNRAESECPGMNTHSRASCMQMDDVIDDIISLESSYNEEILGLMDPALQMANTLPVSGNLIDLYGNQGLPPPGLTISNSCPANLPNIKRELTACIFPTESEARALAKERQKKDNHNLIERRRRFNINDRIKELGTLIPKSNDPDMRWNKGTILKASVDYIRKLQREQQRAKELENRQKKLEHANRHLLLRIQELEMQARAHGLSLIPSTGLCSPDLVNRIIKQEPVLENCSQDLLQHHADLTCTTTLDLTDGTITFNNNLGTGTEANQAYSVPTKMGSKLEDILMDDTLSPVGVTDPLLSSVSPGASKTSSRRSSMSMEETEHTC
TEAD-YAP block: TEAD-YAP interaction inhibition; inhibition, % at 9.12 µM; HEK-TIYL cells, TEAD-Gal4/YAP UAS-luciferase luminescence; 640,000 tested, 1.4% active; AID 1259422; in the data active = inhibition above about 32%
Of the large screens only hits and unclear results are named; the others gave an inactive call. This is a sample that favours compounds with a hit; in the whole collection about 3.5% have one here.

O=C1C(=O)N(CCN2CCOCC2)C(c2cccnc2)/C1=C(/O)c1ccc(Br)cc1 (stereo unspecified)	none
Cc1cc(C(=O)COC(=O)c2cc(Cl)cc(Cl)c2)c(C)n1C	none
Cc1cccc(-n2ncc3c(N(C)C4CCCCC4)ncnc32)c1	TEAD-YAP block 97
CCOc1ccccc1NC(=O)CSc1nc2ccc(OC)cc2cc1C#N	TEAD-YAP block 48
COc1cccc(C2CC(=O)N3C(=C2C#N)SCC3(O)c2ccc(F)cc2)c1 (stereo unspecified)	none
COc1cc(Nc2nc(Nc3ccccc3)nc3c2ncn3CCN2CCCC2=O)cc(OC)c1OC	none
COC(=O)c1c(C)oc2ccc(NS(=O)(=O)c3ccc4c5c(cccc35)C(=O)N4)cc12	none
CS(=O)(=O)c1ncc(Cl)c(C(=O)C(C#N)c2nc3ccccc3s2)n1 (stereo unspecified)	TEAD-YAP block 74
CCOC(=O)c1c(NC(=O)/C=C/C(=O)O)sc2c1CCCCCC2	TEAD-YAP block 35
C=CCN1/C(=C/C=C/c2sc3ccccc3[n+]2CC=C)Sc2ccccc21	TEAD-YAP block 89
COc1ccc(-c2c(Nc3ccc(F)c(Cl)c3)c(=O)c2=O)cc1	MITF primary 72.4
Cc1ccc(C)c(NC(=O)CN(C)S(=O)(=O)c2ccc3c(c2)n(C)c(=O)c(=O)n3C)c1	none
O=C(COc1ccccc1)NCC(=O)N/N=C/c1ccc2c(c1)OCO2	none
Cn1ccc2cc(-c3cc(NCc4nc5ccccc5[nH]4)nc(N)n3)ccc21	none
O=C(O)c1cccc(-c2cnn3c(N4CCC[C@H]4CO)ccnc23)c1	TEAD-YAP block 101
COc1cccc(/C=N/NC(=O)COc2cccc(C)c2C)c1O	none
COc1ccc(OC)c(/C=C2\SC(N)=NC2=O)c1	MITF primary 58
NS(=O)(=O)c1ccc(CNc2ccc3ncc(-c4cccc5cccnc45)n3n2)cc1	none
Cc1nc2ccc(NS(=O)(=O)c3ccc(C(C)C)cc3)cc2s1	TEAD-YAP block 32
Cc1cc(C)cc(NCc2ccccn2)c1	none
Cc1c(-c2ccccc2)oc2c(C(=O)OCC(=O)NCc3ccco3)cccc2c1=O	none
COc1ccc(N2Cc3ccc(C(=O)NN)cc3C2)cc1	none
O=C1Nc2ccccc2/C1=C\c1cccc(C(=O)O)c1	none
CC1CCC(C(C)C)C(OC(=O)CSc2nnnn2C)C1 (stereo unspecified)	none
O=C1c2cccc([N+](=O)[O-])c2C(=O)N1c1ccc(Oc2cccc3ccccc23)cc1	TEAD-YAP block 74
COc1cc(/C=C2/C(=O)N(c3cccc(Cl)c3)N=C2C)ccc1Oc1ccc([N+](=O)[O-])cc1C(F)(F)F	TEAD-YAP block 42
c1cn(Cc2ccc(Nc3nccc(-c4cncc(N5CCOCC5)c4)n3)cc2)cn1	TEAD-YAP block 68.2
O=C(Sc1cccc2cccnc12)N1CCOCC1	none
Oc1cc(O)c2c(c1)O[C@H](c1cc(O)c(O)c(O)c1)[C@H](O)C2	MITF primary 87
CCn1c(C)nnc1SCC(=O)Nc1nnc(C)s1	none
Cn1ncc2cc(Nc3nccc(-c4cncc(N5CCOCC5)c4)n3)ccc21	TEAD-YAP block 69
Cc1ccc(C(N)=O)cc1NC(=O)c1cccs1	none
C#CCN(C)C(=O)c1cnc2scc(-c3ccc(C)cc3)n2c1=O	none
CC(=NC#N)c1c(C(F)(F)F)[nH]n(-c2nc3ccccc3s2)c1=O	TEAD-YAP block 42
Clc1ccc(-n2ncc3c(N4CCN(c5cccc(Cl)c5)CC4)ncnc32)cc1	none
NS(=O)(=O)c1ccc(CNc2ccc3ncc(-c4ccccc4F)n3n2)cc1	TEAD-YAP block 34
COc1ccc(C2/C(=C(\O)c3ccc(C)cc3)C(=O)C(=O)N2c2nc3ccccc3s2)c(OC)c1 (stereo unspecified)	TEAD-YAP block 41
CCN1C(=O)S/C(=C/c2cc(C)n(-c3ccc(O)cc3)c2C)C1=O	TEAD-YAP block 80
O=C1c2cccc([N+](=O)[O-])c2C(=O)N1c1ccc(Oc2ccc3ccccc3c2)cc1	none
COc1ccc2cc3c(N)nn(C(=O)c4cc(OC)c(OC)c(OC)c4)c3nc2c1	TEAD-YAP block 51
CC(C)(CO)NC(=O)c1cc(COc2ccc(F)cc2F)on1	none
COc1ccc(/C=C/c2ccc3cccc(OC(C)=O)c3n2)cc1OC(C)=O	TEAD-YAP block 75.2
Fc1ccccc1C1CC(c2ccccc2)=NN1c1ccccc1 (stereo unspecified)	FBW7 activator 3.3
CCC(Nc1ccc(Br)cc1)C(=O)N/N=C/c1cc([N+](=O)[O-])ccc1O (stereo unspecified)	TEAD-YAP block 43
CCOC(=O)c1cnn(-c2nc3ccccc3[nH]2)c1N	TEAD-YAP block 42
CCc1c(C(=O)NC(C)CC)[nH]c(C)c1C(C)=O (stereo unspecified)	none
COC(=O)CN1C(C)=Nc2ccc(Br)cc2C1c1ccccc1Cl (stereo unspecified)	none
Ic1ccc(-c2ncc3ccccn23)cc1	none
O=C1c2cccc([N+](=O)[O-])c2C(=O)N1C1CCCCCCC1	none
O=[N+]([O-])c1ccc(N2N=C(c3ccccc3)CC2c2ccccc2O)cc1 (stereo unspecified)	FBW7 activator 3.5
CCSc1nc(-c2ccccc2)c(NC(=O)c2ccco2)s1	FBW7 activator 1.9
CCc1nccn1S(=O)(=O)c1cc(Br)c(C)cc1OC	none
CCOc1ccc(-n2c(-c3ccccc3)csc2=NC(C)=O)cc1	none
Cc1ccn2cc(-c3ccccc3Br)nc2c1	TEAD-YAP block 33
Cc1cc(C(=O)COC(=O)c2cccc(NS(C)(=O)=O)c2)c(C)n1CC1CCCO1 (stereo unspecified)	TEAD-YAP block 58
Cc1cc2ncn(S(=O)(=O)c3ccc(S(N)(=O)=O)cc3)c2cc1C	none
NC(=S)N/N=C/c1c2ccccc2cc2ccccc12	none
CCOCCOC(=O)c1[nH]c2c(c1C)C(=O)CC(c1cc(OC)c(OC)c(OC)c1)C2 (stereo unspecified)	TEAD-YAP block 42
CCCNc1ccnc(Nc2ccncc2)n1	TEAD-YAP block 36
CCC(=O)Nc1ccc2oc(-c3cccc(C)c3)nc2c1	TEAD-YAP block 82
Cc1nc2c(-c3ccccc3)cnn2c(N)c1-c1ccccc1	TEAD-YAP block 90
CCOC(=O)N1CCN(C(=O)c2ccc(N3CC4CC(C3)c3cccc(=O)n3C4)c(NC(=O)/C=C/c3ccccc3)c2)CC1 (stereo unspecified)	none
CN1CCN(CCCNc2ccnc3cc4ccccc4cc23)CC1	TEAD-YAP block 75
COC(=O)c1ccc(/C=N/NC(=O)c2ccoc2C)cc1	TEAD-YAP block 35
O=[N+]([O-])c1ccc2ncnc(Nc3ccc(F)cc3F)c2c1	TEAD-YAP block 35
NCCOc1ccc(C(=O)Nc2ccc3[nH]ncc3c2)cn1	TEAD-YAP block 54
O=C(c1csc(-n2cccc2)n1)N1CCN(c2ccccc2O)CC1	none
Cc1cc(C(=O)NCCc2cccc(Cl)c2)ccc1[N+](=O)[O-]	none
Oc1cccc2ccc(/C=C/c3ccc4c(c3)OCO4)nc12	TEAD-YAP block 80
